Compounds with a hit are over-represented: about 4.6% of the library has one in this group of screens.
D1 antagonist: blocks dopamine activation of the human D1 receptor. activity change, negative = inhibition, % at 10 µM. P21728. HEK293 TREx D1 cells, calcium flux, dopamine EC80; active compounds read low. hit rate 3.2% among 360,000; in the data active = activity change below about -30%; note: % is set by controls: 0 for no effect and ±100 for the full control effect
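Cells carrying a force-coupled, tetracycline-inducible human D1 receptor report calcium flux. Each well gets a 10 s baseline, compound with 180 s monitoring, then an EC80 dopamine stimulus with a second 180 s kinetic read.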
D1 ag: human D1 receptor agonism; P21728; HEK293 T-REx D1 cells, calcium flux, agonist mode; activation, % at 2 µM; hit rate 1% among 360,000; note: 0% is about no effect
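Inducible HEK293 T-REx D1 cells, force-coupled to calcium signalling, were plated at 4000 cells/well with tetracycline and held overnight at 30 C. After no-wash calcium dye loading, compound-evoked calcium rise over 180 s flagged agonists.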
TRHR agonist: activates the human TRH receptor | P34981 | activation, % at 2 µM | TRHR cells, calcium flux fluo-8, FDSS agonist mode | hit rate 0.18% among 360,000 | AID 493084; note: 0% is about no effect
Target sequence (P34981 whole entry, looked up): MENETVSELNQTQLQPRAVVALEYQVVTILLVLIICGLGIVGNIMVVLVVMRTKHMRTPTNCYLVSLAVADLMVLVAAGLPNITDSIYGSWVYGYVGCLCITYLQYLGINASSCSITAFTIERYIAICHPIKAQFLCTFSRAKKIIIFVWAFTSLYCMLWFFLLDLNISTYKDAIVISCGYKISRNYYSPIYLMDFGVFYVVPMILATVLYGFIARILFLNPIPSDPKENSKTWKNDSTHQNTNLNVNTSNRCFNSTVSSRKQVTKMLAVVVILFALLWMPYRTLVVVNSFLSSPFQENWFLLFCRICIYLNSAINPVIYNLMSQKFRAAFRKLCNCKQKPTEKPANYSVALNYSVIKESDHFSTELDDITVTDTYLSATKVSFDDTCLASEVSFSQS
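TRHR-expressing cells, plated overnight in medium with 10% serum, were loaded with fluo-8 calcium dye at room temperature. After a 10 s baseline, library compound was pin-added and calcium release was recorded kinetically (ex 480/em 530) as agonist response.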
D1 potentiator: potentiators of human D1 dopamine receptor | P21728 | HEK293 TREx D1 cells, calcium flux, dopamine EC20 potentiation | potentiation, % at 10 µM | hit rate 0.036% among 360,000 | AID 504651; in the data active = potentiation above about 30%; note: 0% is about no effect
TRHR enhancer: TRH receptor (human) allosteric enhancement; TRHR cells, fluo-8 calcium fluorescence, EC20 TRH enhancement; enhancement, % at 2 µM; hit rate 0.66% among 360,000; AID 493056; in the data active = enhancement above about 30%; note: 0% is about no effect
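TRHR-expressing cells loaded with fluo-8 calcium dye were read kinetically (ex 480/em 530) during compound addition, then stimulated with an EC20 of TRH (10 nM final). Enhancement of the Gq-mediated intracellular calcium response was scored.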
Numbers without * were called inactive; . = not tested or not shown; ! = not confirmed by another sample. Cut-off read from the data, not from the text of the source, unless noted: active = activation above about 30%; inactive = the rest.

SMILES	D1 antagonist	D1 ag	TRHR agonist	D1 potentiator	TRHR enhancer
Cc1cc(NC(=O)CN(C)S(=O)(=O)c2ccc3c(c2)CCC(=O)N3)ccc1Br	-7	6	0	-5	3
CCOC(=O)c1ccc(NC(=O)Nc2cccc(C)n2)cc1	7	2	2	-2	-2
Cc1cc(C)c(NC(=O)CSc2ccc(-c3ccccn3)nn2)c(C)c1	-48*!	2	0	-5	-2
Cc1ccc(CN(C)C(=O)COC(=O)CSc2ccc([N+](=O)[O-])cc2)cc1	-6	5	-1	-5	-1
Cc1sc(NC(=O)c2ccccc2)c(C(c2ccccn2)N2CCN(CCO)CC2)c1C (configuration not stated)	-5	108*	0	-2	26
Cc1ccc2oc(-c3cccc(NC(=O)c4sc5c([N+](=O)[O-])cccc5c4Cl)c3)nc2c1	5	0	-4	0	3
CCOc1ccc(S(=O)(=O)Nc2nc3ccccc3nc2-n2ccc(=NC(=O)c3cccs3)cc2)cc1	-33*	72*	17	-8	2
COC(=O)c1ccc(OC(=O)CN2C(=O)c3ccccc3C2=O)cc1	-34*	6	1	-3	-2
CCCNc1ccc(-c2nc(-c3ccncc3)no2)cc1[N+](=O)[O-]	-6	8	-1	1	2
Cc1cc(Cl)ccc1NC(=O)CS(=O)(=O)c1cccc2nsnc12	1	2	-1	-3	5
Cn1cccc1/C=C1/SC(=S)N(CC(=O)O)C1=O	-15	12	2	-4	15
CCOP(=O)(OCC)C(NC(=O)Nc1ccccc1)C(N)=O (configuration not stated)	-32*	4	0	0	-3
CCOC(=O)N1CCN(c2nnnn2-c2ccccc2)CC1	12	-1	1	-3	2
CC1CN(C(=S)Nc2ccccc2C(F)(F)F)CC(C)O1 (configuration not stated)	-34*	2	0	-1	4
COCC(C)NC(=O)CSc1nc2cc(S(=O)(=O)N3CCCCC3)ccc2o1 (configuration not stated)	-47*	4	1	-9	-3
CC1(C)CC(NC(=O)c2sc3cc(Cl)ccc3c2Cl)CC(C)(C)N1	-37*	8	1	-10	9
COc1cccc(OC(=O)c2cc3ccccc3oc2=O)c1	-30*	5	0	-2	-2
CCC1(c2ccccc2)NC(=O)N(CC(=O)Nc2cc(Cl)ccc2N2CCN(C)CC2)C1=O (configuration not stated)	-38*	8	1	-14	7
O=C(Nc1cc2c(cc1C(=O)c1ccccc1Br)OCCO2)c1cccc(Cl)c1	6	-1	-4	4	0
COc1ccc(CCNC(=O)CCc2cn(Cc3ccc(C)cc3)c3ccccc23)cc1OC	0	1	1	-3	-4
CN1CCc2cccc3c2C1Cc1ccc(O)c(O)c1-3 (configuration not stated)	-75*	48*	0	-8	-6
COC(=O)N/N=C/c1cc(N=Nc2ccccc2)ccc1O	-34*	5	0	-6	-7
O=C(Nc1ccc2oc(-c3cccnc3)nc2c1)c1ccc(-c2ccccc2OC(F)(F)F)o1	-11	1	0	-2	0
CS(=O)(=O)c1ccc(Cl)c(NC(=O)CCl)c1	-1	3	0	6	-2
COc1ccc(NC(=O)CSc2nc(O)c(Cc3ccccc3)c(=O)[nH]2)cc1	21	-1	0	-3	32*
SMILES	D1 antagonist	D1 ag	TRHR agonist	D1 potentiator	TRHR enhancer
CC1=CC(C)(C)Nc2ccc(Cc3ccc4c(c3)C(C)=CC(C)(C)N4)cc21	70	3	0	7	38*
COc1cccc(CNC(=O)CCNS(=O)(=O)c2cccc3nonc23)c1	-8	-4	14	-6	-3
CN1C(=O)CC(N2CCC(C(N)=O)CC2)C1=O (configuration not stated)	-4	2	0	-1	2
O=C(CN1CCSc2ccccc21)NCc1ccccc1F	-2	-1	-1	-2	-1
CCOC(=O)C1CCN(c2nc3ccccc3nc2C(C#N)C(=O)OC(C)C)CC1 (configuration not stated)	-1	6	2	8	-8
CCOc1ccc(N(CC)C(=O)c2cc3c(s2)-c2ccc(Cl)cc2SC3)cc1	3	3	-2	-3	3
CCCOc1ccccc1N/C(=N/c1nc(C)cc(C)n1)NC(=O)COc1ccc(OC)cc1	4	2	1	-8	6
CC1Cc2cc(/C(O)=C3/C(=O)C(=O)N(CCN4CCOCC4)C3c3ccc(C(C)C)cc3)ccc2O1 (configuration not stated)	1	2	1	-8	4
CC(C)(C)CC(=O)NCC(c1ccc2c(c1)OCO2)N1CCN(c2ccccc2)CC1 (configuration not stated)	8	0	1	-2	-19
CCOC(=O)c1c(CSC(=N)N)n(C)c2cc(Br)c(OC(C)=O)cc12	6	2	0	-11	3
O=C(Nc1ccc(Oc2cccnc2)cc1)C1CCN(Cc2ccc(F)cc2)CC1	-25	36*	3	-3	5
CCOc1ccc(CC(=O)N/N=C(\C)c2cccnc2)cc1	-36*	9	0	-6	-8
Cc1cnc(C(=O)OCC(=O)Nc2cc(-c3ccccc3)nn2-c2ccccc2)cn1	5	1	0	2	32*
COc1ccc2oc(=O)c(C(=O)N3CCN(C(=O)c4ccccc4)CC3)cc2c1	2	1	0	4	1
Cc1cc(OCC(=O)N[C@@H](CSCc2ccccc2)C(=O)O)c2c(C)c(C)c(=O)oc2c1	1	-1	0	6	41*
CCCCC(=O)OCC(=O)Nc1cccc(S(=O)(=O)NC2=NCCCCC2)c1	-32*	2	0	-5	-3
CC1(C(=O)CSc2nc3ccccc3[nH]2)CCC(=O)O1 (configuration not stated)	-16	0	0	-6	-7
CCc1sc(-c2c(C#N)c(N)nc3c2CCCCCC3)cc1[N+](=O)[O-]	22	73*	4	20	3
COc1ccc([N+](=O)[O-])cc1NC(=O)CS(=O)(=O)c1ccc(C)cc1	11	3	-1	0	-3
CCOc1ccccc1NC(=O)CSc1nnc(CNC(=O)COc2ccc(Cl)cc2)o1	-38*	6	0	-9	-10
COc1ccc(NC(=S)N2CCN(Cc3ccccc3)CC2)cc1	2	9	0	-6	33*
N#Cc1ccccc1NC(=O)CSc1nc(-c2ccccc2)cc(C(F)(F)F)c1C#N	15	133*	42*	-1	-3
CCn1c(C(=O)N2CCC(C(=O)NCCc3ccc(OC)cc3OC)CC2)cc2sccc21	-11	11	0	-4	-2
CCOC(=O)c1cnc2ccc(OC)cc2c1Nc1ccc(OCc2ccccc2Cl)cc1	13	17	-2	-1	-1
